Measurements taken from PubChem BioAssay AID952 (NMMLSC, 2007).
Screen size: about 190,000 compounds; about 45 (0.02%) were called active. No stated cut-off is given here; in the data, active means inhibition above about 40%. A selection follows.

Target: Bcl-2-like protein 2 (Homo sapiens) (UniProt Q92843)
Assay: inhibitors of Bim binding to Bcl-W, primary screen, biochemical, multiplexed, bead-based flow cytometry (AID 952);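 further: 0% = bound tracer without compound and 100% = peptide blocker; higher means less fluorescent Bim peptide bound to Bcl-W beads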
Settings: Bim peptide-Bcl-W binding, at 10 µM, active compounds read high

Bcl-2-like protein 2 (Homo sapiens), sequence (Q92843 whole entry, looked up): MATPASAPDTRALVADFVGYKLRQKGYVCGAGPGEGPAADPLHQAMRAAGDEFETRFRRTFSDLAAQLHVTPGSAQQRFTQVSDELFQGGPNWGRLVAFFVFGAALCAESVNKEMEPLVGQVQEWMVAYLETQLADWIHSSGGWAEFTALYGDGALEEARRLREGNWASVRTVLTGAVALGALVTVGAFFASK

inhibition, inactive:
CCOC(=O)NC(=O)/C(C#N)=C\c1ccccc1 -2%
Cc1cc(C)cc(NC(=O)N2CCCCCCC2)c1 0%
Cc1[nH]c2ccccc2c1C(=O)COC(=O)c1c(-c2ccccc2)noc1C -1%
COc1cc(SC#N)ccc1N=Cc1c(C)[nH]n(-c2ccc(C)cc2)c1=O 6%
O=C(NCc1ccccc1)C1CCCN(c2nc3ccsc3c(=O)s2)C1 (stereo not given) -4%
CCN(CC)CC(=O)Nc1sc2c(c1C(=O)c1ccccc1C)CCC2 0%
O=C(Nc1nnc(-c2ccco2)o1)c1ccc(S(=O)(=O)N2CCOCC2)cc1 0%
Cc1nc(N2CCOCC2)sc1C(=O)NN 0%
CC1CCN(C(=S)c2cccc([N+](=O)[O-])c2)CC1 0%
N/C(=N\OC(=O)CCCC(=O)O)c1ncc(C(F)(F)F)cc1Cl -1%
Cc1ccc(SC(C)C(=O)NCc2ccc(F)cc2)cc1 (stereo not given) 0%
Cc1ccc(Nc2cc(C)nc3c(C)ccc([N+](=O)[O-])c23)cc1 0%
N#Cc1c(NC(=O)c2ccc(N3CCOCC3)c([N+](=O)[O-])c2)sc2c1CCCC2 -4%
Cc1cc(C)nc(-n2nc(C)cc2NC(=O)c2ccc(F)cc2F)n1 1%
CCc1nn(CCCN2CCN(c3cccc(Cl)c3)CC2)c(=O)n1CCOc1ccccc1 -5%
C/C(=N/N1CCN(Cc2cccc3ccccc23)CC1)c1cccnc1 0%
O=C1CC(c2cccc(Cl)c2)CC(O)=C1C=Nc1ccccc1 (stereo not given) -5%
Cc1cnc(C(=O)OCC(=O)N2CCc3ccccc32)cn1 0%
CC(=O)C1(C)N(O)C(C)(C)C(c2cccs2)=[N+]1[O-] (stereo not given) 0%
O=C(OCC(=O)c1cccs1)c1ccc([N+](=O)[O-])o1 0%
O=C(CCl)N(Cc1cccc([N+](=O)[O-])c1)c1cccc(Cl)c1 1%
c1ccc2c(c1)OCCOCCOCCO2 0%
CCOc1cccc2c1OC1(CCCCC1)N1N=C(c3cccnc3)CC21 (stereo not given) -4%
CCCC(=O)Nc1ccc(C(=O)N/N=C/c2ccc[nH]2)cc1 -5%
Cc1ccc(S(=O)(=O)N(C)C)cc1NC(=O)COC(=O)c1c(C)noc1C 0%
Cc1cc(/C=N/NC(=O)c2cccnc2)c(C)n1CC(C)C 1%
CC(=O)Nc1ccc(NC(=O)CSc2nnc(COc3ccccc3C)n2CC2CCCO2)cc1 (stereo not given) -2%
Cc1cc(C)n2nc(C(=O)N3CCN(Cc4ccc5c(c4)OCO5)CC3)nc2n1 -2%
C/C(=N/Nc1ccc(Cl)cc1)c1cnnc(-c2ccccc2)n1 -1%
O=C(O)/C=C/C(=O)NNc1ccc([N+](=O)[O-])cc1 5%
CCOC(=O)c1cccc(NC(=O)CCOc2ccccc2)c1 -1%
O=C(Cn1nnc2ccccc2c1=O)NCc1ccc(Cl)cc1 -1%
CSc1nc2ccccc2c(=O)n1Cc1ccc(F)cc1 0%
COc1ccc(NC(=S)NCC2CCN(c3ccc(OC)cc3)C2)cc1 (stereo not given) 0%
CCOc1ccc(N2C(=O)/C(=C/c3ccc(C)o3)N(C)C2=S)cc1 4%
O=c1[nH]n2c(-c3ccccc3)nc(O)c2c2ccccc12 -1%
COc1ccc(C(C(=O)NC2CCCCC2)N(C(=O)CCl)c2ccccc2Cl)cc1 (stereo not given) 0%
OC(CNCc1ccc(Cl)c(Cl)c1)c1ccccc1 (stereo not given) 0%
O=C(COc1ccc(Cl)cc1[N+](=O)[O-])N1CCCCC1 3%
Cc1nccn1CC(=O)N/N=C/c1ccc(O)c(O)c1 -5%
CN(Cc1nc2ccc(F)cc2[nH]1)Cc1nc(CC2CC2)no1 -6%
Nc1nnc(SCC(=O)OCc2ccc(Cl)c(Cl)c2)s1 3%
CN(C)CCOc1cccc(Br)c1 -3%
Clc1cc(-c2ccc(/C=N/n3cnnc3)o2)ccc1Br 0%
CCC(=O)N(Cc1cc2ccccc2[nH]c1=O)c1ccc(OC)cc1 0%
CCOC(=O)c1cnc2c(c(C)nn2CC)c1Cl -1%
CN(C)/N=C/c1cn(-c2ccccc2)nc1-c1cccnc1 1%
Cc1cc(C)n(-c2ccc(C(=O)O)cc2[N+](=O)[O-])n1 0%
CCCCNC(=O)C1CCC(CNS(=O)(=O)c2ccc(NC(C)=O)cc2)CC1 (stereo not given) 1%
C=CCn1c(=NC(=O)c2cccs2)sc2cc(NC(C)=O)ccc21 0%
O=C(NNC(=S)NCc1ccccc1)c1ccc(OC(F)F)cc1 1%
CC(=O)c1cccc(-n2nnnc2SCC(=O)NNC(=O)C2CCCCC2)c1 0%
CC(=O)c1cc(C#N)c(SCC(=O)Nc2nccs2)nc1C -1%
COCCNC(=O)c1ccc(-n2c(SCc3cccnc3)nc3ccccc3c2=O)cc1 -4%
CCCCN(CC)CCNC(=O)CCNC(=O)Cn1ccc2ccccc2c1=O -2%
CCN(CC(=O)NCc1cccs1)S(=O)(=O)c1ccc(NC(C)=O)cc1 0%
CN(CCC1CCOCC1)Cc1cn[nH]c1-c1ccc(-c2ccccc2)cc1 -1%
O=C(NC(=S)N1CCN(Cc2ccccc2)CC1)c1ccccc1 -3%
CCOC(=O)c1c(NC(=O)C(C)Sc2c[nH]c3ccccc23)sc2c1CCC2 (stereo not given) -3%
COc1cc(NC(=S)NCc2ccco2)c(OC)cc1Cl -1%
O=C(c1ccc(F)cc1)c1cn(Cc2ccc(F)cc2)c2cc3c(cc2c1=O)OCCO3 -4%
COc1cc(C)c(S(=O)(=O)N2CCOCC2)c(C)c1C -3%
Cc1nnsc1C(=O)N/N=C/c1cccc(C(F)(F)F)c1 -2%
CCOC(=O)c1[nH]c2c(c1-c1ccccc1)C(=O)CC(c1ccc(Cl)cc1)C2 (stereo not given) -3%
COc1ccc(N=C2SC(C(=O)Nc3ccc(F)cc3)CC(=O)N2C)cc1 (stereo not given) 0%
CNC(=O)/C(C#N)=C/c1c(F)cccc1Cl -2%
CCn1ncc(CNC(=O)C2(C)CC2(Br)Br)c1C (stereo not given) -4%
Cc1ccc(N(C(=O)C(F)(F)F)C(C(=O)NC2CCCCC2)c2ccncc2)cc1C (stereo not given) -1%
N#Cc1cccc(Nc2c3c(nc4ccccc24)CCCC3)c1 4%
COc1ccc(Cl)cc1NC(=O)CN(C)Cc1ccc(OC)c(OC)c1 -4%
NC(=O)CC[C@@H]1NC(=O)[C@H](CO)NC(=O)c2cc([N+](=O)[O-])cc(I)c2NCC[C@@H](C(N)=O)NC1=O 0%
O=C(/C=C/c1ccc(N2CCOCC2)cc1)c1ccccc1 -4%
CCCC(C)C(=O)OCC(=O)Nc1c(Br)cc(C)cc1Br (stereo not given) 0%
O=S(=O)(c1ccc(F)cc1)N1CCN(C(=S)NC2CCCC2)CC1 0%
COc1cc2c(cc1NC(=O)COC(=O)/C=C/c1ccccc1)oc1ccccc12 -7%
Cc1ccc(N(C(=O)c2sc(C)nc2C)C(C(=O)NC(C)(C)C)c2ccncc2)cc1 (stereo not given) -1%
COc1ccc(C(=O)CSc2nnc(NC(=O)C3CC(=O)N(c4cccc(OC)c4)C3)s2)cc1 (stereo not given) -2%
O=C(Nn1c(-c2ccc(Cl)cc2)nc2ccccc2c1=O)c1cccnc1Cl 10%
Cc1cc(OCCCN2CCN(Cc3ccccc3)CC2)ccc1[N+](=O)[O-] 0%
COc1ccc(Nc2ncc(F)c(N3CCOCC3)n2)cc1 -1%
CCCCCOc1ccc(/C=C/C(=O)NCCc2nc3ccccc3[nH]2)cc1OC -7%
CCCC/C(C)=N/NC(=O)NC1CCCCC1 -3%
COc1ccnc(Oc2ccccc2)c1-c1ncn[nH]1 -1%
N=c1n(CCc2ccccc2)c2ccccc2n1Cc1ccccc1F -6%
COc1ccccc1NC(=S)N1CCN(C(c2ccccc2)c2ccccc2)CC1 1%
O=C(c1ccncc1)N1CCN(c2ccc3ccccc3n2)CC1 0%
Cc1ccc(C(=O)Oc2coc(CSc3nnc(NC(=O)c4cccs4)s3)cc2=O)cc1C -6%
COc1ccc(NC(=O)C(=O)NCC(=O)Nc2cccc(C(F)(F)F)c2)cc1 1%
CCN(CC)C(=O)CS(=O)CC(=O)Nc1cc(OCCOC)c(Cl)cc1Cl (stereo not given) -1%
Brc1cc(/C=N/n2cnnc2)oc1Br -2%
CCc1ccc(CN(C)C(=O)CCc2nnc(-c3ccc(-c4ccccc4)cc3)o2)nc1 1%
CC(C)N(Cc1ccccc1)C(=O)COC(=O)c1cnccn1 -1%
COCC(C)n1c(C)cc(C(=O)CSc2cc(C)c3ccccc3n2)c1C (stereo not given) -6%
O=C(c1cccs1)n1nc(NCc2ccccc2)nc1NCc1ccccc1 0%
Cc1ccc(NCc2n[nH]c(=S)n2-c2ccccc2)cc1Cl 0%
Cc1cc2nc(C(F)(F)F)cc(-c3cccs3)n2n1 0%
O=C1Oc2ccccc2C(=O)/C1=C/c1ccccc1O 0%
Cc1ccc(/C=C/C(=O)Nc2cc(S(=O)(=O)N3CCCCCC3)ccc2OCC(F)(F)F)o1 -2%
Cc1ccc(C2CC(c3cccc(NS(C)(=O)=O)c3)=NN2S(C)(=O)=O)cc1 (stereo not given) -1%
COCCn1c(=O)[nH]c(=O)c2cc(C(=O)c3cc(OC)ccc3O)cnc21 -3%
